Most compounds without a hit are left out; they make up all but 3.2% or so of the library.
CDK5 p35 inh = inhibitors of human CDK5/p35 kinase, primary screen, biochemical, single concentration; Cyclin-dependent kinase 5 (Homo sapiens) + Cyclin-dependent kinase 5 activator 1 (Homo …; Recombinant CDK5/p35, ADP-Glo luminescence, 60 min; inhibition, % at 10 µM; 0.01% of 330,000 active; AID 488839, 2010;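 active = highest replicate inhibition of at least 50% and at least 75% of replicates reaching 50%; inconclusive = only one of the two criteria met; inactive = both criteria failed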;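 note: plate controls were DMSO neutral control for no effect and GW8510 at 10 µM for full effect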
Target sequence (Q00535 whole entry, looked up): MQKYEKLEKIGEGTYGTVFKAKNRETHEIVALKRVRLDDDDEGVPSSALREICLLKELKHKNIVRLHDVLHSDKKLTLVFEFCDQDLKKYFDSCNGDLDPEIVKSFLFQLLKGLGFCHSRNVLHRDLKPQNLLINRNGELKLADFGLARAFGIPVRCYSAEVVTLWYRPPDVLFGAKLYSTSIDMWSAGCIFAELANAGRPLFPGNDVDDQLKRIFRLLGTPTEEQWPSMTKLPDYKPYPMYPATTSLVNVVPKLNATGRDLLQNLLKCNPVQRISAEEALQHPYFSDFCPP
Target sequence (Q15078 whole entry, looked up): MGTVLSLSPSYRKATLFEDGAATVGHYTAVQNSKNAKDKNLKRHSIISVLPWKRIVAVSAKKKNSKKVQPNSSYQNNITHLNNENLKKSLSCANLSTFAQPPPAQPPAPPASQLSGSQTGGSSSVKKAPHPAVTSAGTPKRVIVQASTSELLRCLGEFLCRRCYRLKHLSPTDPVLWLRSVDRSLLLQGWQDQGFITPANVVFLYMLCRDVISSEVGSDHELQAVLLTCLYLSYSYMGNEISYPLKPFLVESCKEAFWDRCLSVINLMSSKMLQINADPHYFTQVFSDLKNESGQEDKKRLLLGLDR
Dyrk1A ADPGlo = rat Dyrk1A kinase inhibitors, primary screen, biochemical, single point, plate reader; Dual specificity tyrosine-phosphorylation-regulated kinase 1A (Rattus norvegicus), Q63470; ADP-Glo luminescence, NFATc1 peptide; inhibition, % at 12.5 µM; 0.43% of 310,000 active; AID 504441, 2011; in the data active = inhibition above about 50%;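 note: plate controls were vehicle with enzyme for no effect and no enzyme for full effect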
Rtt109 Vps75 = inhibitors of C. albicans Rtt109/Vps75 HAT, primary screen, biochemical, ThioGlo CoA-SH fluorescence, plate reader; 0.16% of 330,000 active; Histone acetyltransferase RTT109 (Candida albicans (strain SC5314 / ATCC MYA-2876)), …; inhibition, % at 34.9 µM; purified Rtt109/Vps75, 4 h;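 active = inhibition of at least 50% in every replicate; inconclusive = best replicate reaches 50% inhibition but some replicates fall short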
dFosB activator = activators of delta FosB homodimer, primary screen, biochemical, fluorescence polarization, TAMRA-CDK5 oligo, single point. Protein FosB (Mus musculus), P13346. purified delta FosB; percent of positive-control signal above neutral wells. activation, % at 25 µM. 0.99% of 340,000 active;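 active = mean activation above about 17%, with every replicate also reaching it, limit read from the data, passing the limit was not always enough; inconclusive = only one of the two conditions met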
SMARCA2 act = SMARCA2 (BRM) function activators, primary screen, cell-based, luminescence, high throughput; activation, % at 9.1 µM; 1% of 370,000 active; MG213 cells, MMTV-luciferase reporter, dexamethasone, overnight; in the data active = activation above about 7.8%;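 note: 0% = vehicle wells and 100% = reference activator wells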
esBAF inh = Bmi1 luciferase reporter increase in mESCs, primary screen, esBAF inhibitor project, mouse ES cells, Bmi1 luciferase knock-in, single point; 24 h; 100% = twice the neutral-well signal; reporter increase, % at 12.5 µM; 2% of 350,000 active; AID 602393, 2012; in the data active = activation above about 40%; inconclusive = no clear call, values can overlap the other calls;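 note: 0% = median of the plate's neutral control wells and 100% = double that signal; a rise in the Bmi1 reporter signal indicates esBAF inhibition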
SMARCA2 conf = SMARCA2 (BRM) function activators, confirmation, cell-based, luminescence, triplicate | shares compounds with SMARCA2 act | MG213 cells, MMTV-luciferase with dexamethasone, overnight; MG213 cells expressing E1A, Rb sequestered; DMSO wells 0%, reference activator 100% | activation, % at 9.1 µM | 30% of 3,500 active | AID 652260, 2013;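 active = activation above its plate's cutoff, the mean activation of tested wells plus 3 SD, cut at about 7.9% in these data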
VP16 Luc act = GAL4-VP16 luciferase reporter activation, counter-screen for SMARCA2 (BRM) activator project, cell-based, pG5luc, luminescence, high throughput; HEK293 GAL4-VP16 pG5luc reporter; scaled: DMSO wells 0%, SAHA wells 100%; activation, % at 9.1 µM; shares compounds with SMARCA2 act; 41% of 3,500 active;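 active = activation above the solvent-only control well mean plus 3 SD, averaged across control plates, cut at about 5.2% in these data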
Starred values were filed as active, the others as inactive; ? = inconclusive; . = no result shown.

SMILES	CDK5 p35 inh	Dyrk1A ADPGlo	Rtt109 Vps75	dFosB activator	SMARCA2 act	esBAF inh	SMARCA2 conf	VP16 Luc act
COc1ccc(-c2cc3c(=O)n(CC(=O)NCc4ccc(Cl)cc4)ncn3n2)cc1	0	2	-7	0	1	14	.	.
O=c1cc2[nH]c3ccccc3c(=O)n2nc1-c1ccccc1	-1	13	-104	-13	8.7*	9	9.5*	6.2*
CC(=O)c1cccc(Nc2cc(C)nc3ccc(C)cc23)c1	-2	2	3	-6	11*	.	1	0
CC1CCCCN1C(=O)CSc1nnc(-c2ccccc2O)o1 (configuration not stated)	-1	-4	2	-13	8.9*	27	2	10*
Fc1ccc(-c2cnc(-c3cccs3)o2)cc1	2	5	7	3	9.2*	-12	10*	5.4*
C[C@H](CO)N1C[C@H](C)[C@@H](CN(C)S(=O)(=O)c2cn(C)cn2)OCCCC[C@H](C)Oc2ccc(NC(=O)C3CCCCC3)cc2C1=O	.	.	.	.	.	-1	.	.
COc1ccc(-n2c(SCC3CNC(=O)O3)nnc2-c2ccc(Cl)cc2)cc1 (configuration not stated)	0	-2	3	-5	12*	.	1	-2
CCC(C)NC(=O)C1(N2C(=O)c3ccccc3C2=O)CCCC1 (configuration not stated)	-3	.	-9	2	8.8*	4	1	0
CCN(CC)CCNC(=O)C(Cl)=C1C(Cl)=C(Cl)C(Cl)=C1Cl	-1	.	-3	1	10*	-5	21*	2
CC(=O)Nc1ccc2c(c1)C(=O)N(C)[C@H]1CC[C@H](CC(=O)NC3CCCCC3)O[C@@H]1CO2	.	.	.	.	.	0	.	.
COc1ccc(Cc2nc3ccc(C(=O)NCc4cc(C)no4)cc3o2)cc1	2	1	-7	-8	10*	65*	2	5.7*
C[C@@H]1CN([C@H](C)CO)C(=O)c2cccc(NC(=O)C3CCOCC3)c2O[C@H]1CN(C)Cc1ccc2c(c1)OCO2	.	.	.	.	.	-1	.	.
Cc1cccc(OCc2nc(C#N)c(NCCN(C)C)o2)c1	0	-3	-4	-2	4	3	.	.
COc1cccc(NC(=O)N2C[C@H](O)COC[C@@H]3O[C@H](CC(=O)NC4CCCC4)CC[C@H]32)c1	.	.	.	.	.	-1	.	.
COc1ccccc1Nc1nnc(SCC2CCCCO2)s1 (configuration not stated)	-2	0	-7	-1	-1	.	.	.
CCN=c1sc(C(=O)OC)cc(=O)n1CC	0	-4	2	5	11*	-11	8.6*	1
Cc1ccc(NC(=O)CNC(=O)c2cccc(C)c2)nc1	1	3	5	-1	8.4*	9	7	1
C[C@H](CO)N1C[C@H](C)[C@H](CN(C)S(=O)(=O)c2ccccc2)Oc2ccc(NC(=O)Nc3cccc4ccccc34)cc2C1=O	.	.	.	.	.	-7	.	.
CN1CCN(S(=O)(=O)c2cccc(C(=O)Nc3sc4c(c3-c3nc5ccccc5[nH]3)CCCC4)c2)CC1	1	0	-7	?	21*	.	4	4
CC(C)[C@@H](C)NC(=O)N(C)C[C@H]1OCc2ccccc2-c2c(n(C)c3ccccc23)C(=O)N([C@H](C)CO)C[C@H]1C	.	.	.	.	.	5	.	.
CN1CCCC1(C)C(=O)Nc1ccc(-n2cccc2)cc1 (configuration not stated)	.	.	.	.	8.2*	23	4	4
COc1ccc(/C=C2\COc3ccccc3C2=O)c(OC)c1	-1	-1	-16	-13	8.9*	63*	6	5.2*
C[C@@H](NC(=O)[C@H]1[C@H](CO)[C@H]2Cn3c(cccc3=O)[C@@H]1N2C(=O)C1CC1)c1ccccc1	.	.	.	.	.	0	.	.
CCOCCN1CCN(c2c3c(nc4cc(-c5ccc(F)cc5)nn24)CCC3)CC1	0	-5	3	-1	3	18	.	.
C[C@H]1CN([C@@H](C)CO)C(=O)Cc2cc(NC(=O)Cn3cnnn3)ccc2O[C@H]1CN(C)S(=O)(=O)c1ccc(Cl)cc1	.	.	.	.	.	3	.	.
SMILES	CDK5 p35 inh	Dyrk1A ADPGlo	Rtt109 Vps75	dFosB activator	SMARCA2 act	esBAF inh	SMARCA2 conf	VP16 Luc act
CCOC(=O)N1CCN(C(=O)CNC(=O)c2ccccc2F)CC1	-1	0	-7	0	-2	32	.	.
O=C(NN=C1CCCCCC1)c1ccc2c(c1)OCO2	-1	-3	7	-1	10*	54*	3	4
O=C(O)c1cc(N/N=C2/CC(c3ccccc3)Oc3ccccc32)ccc1Cl (configuration not stated)	-2	-3	9	-11	10*	.	3	2
CC(=O)c1ccc(NC(=S)NCCc2cccc(Cl)c2)cc1	-1	5	8	-5	8.0*	.	5	11*
C[C@@H]1CN([C@@H](C)CO)C(=O)c2cccc(NS(=O)(=O)c3cn(C)cn3)c2O[C@@H]1CN(C)C(=O)Nc1ccc(F)cc1	.	.	.	.	.	-3	.	.
COc1ccccc1CN(C)C(=O)c1ccc(S(=O)(=O)NCc2ccco2)cc1	-4	.	2	0	11*	-1	1	3
CN1C(=O)/C(=C2\SC(N)=NC2=O)c2ccccc21	-2	9	-2	-11	-1	.	.	.
C[C@@H]1CN([C@H](C)CO)C(=O)c2cc(NC(=O)Nc3ccc(F)cc3)ccc2O[C@@H]1CN(C)C(=O)Nc1ccc(F)cc1	.	.	.	.	.	2	.	.
O=C(C[C@H]1CC[C@@H]2[C@H](COC[C@H](O)CN2Cc2ccccc2F)O1)N[C@H]1CCN(Cc2ccccc2)C1	.	.	.	.	.	-2	.	.
N#CC1=C(S)N(c2ccc(F)cc2)C(c2cccs2)NC1=O (configuration not stated)	0	3	9	5	-4	-8	.	.
CCOC(=O)c1ccc(COc2ccc(C(C)C)cc2)o1	-3	-5	.	-8	10*	.	13*	14*
COc1cccc(NC(=O)CCc2c(C)nn(-c3ccc(N4CCOCC4)nn3)c2C)c1	-1	2	1	-1	11*	27	2	3
O=C(Nc1ccc(C(F)(F)F)cc1)c1ccc2nc[nH]c2c1	0	6	.	-6	-2	30	.	.
COc1ccc(-c2cc(COc3ccccc3)on2)cc1	0	-1	-7	-1	8.4*	.	4	7.2*
CCOC(=O)N1CCN(C(=O)CS(=O)(=O)c2cn(Cc3ccc(F)cc3)c3ccccc23)CC1	-1	-6	-7	-3	8.0*	6	-1	3
Cc1ccc(C2=NNC(c3cccc(F)c3)S2)cc1 (configuration not stated)	-2	6	.	-10	1	.	.	.

Compound activity: PubChem, several laboratories
